FBA Mtb inh – Mtb fructose-bisphosphate aldolase inhibition. P9WQA3. purified M. tuberculosis FBA, fluorescence read-out. inhibition, % at 1 µM. 360,000 compounds, 2.3% hits. AID 588726
Target sequence (P9WQA3 whole entry, looked up): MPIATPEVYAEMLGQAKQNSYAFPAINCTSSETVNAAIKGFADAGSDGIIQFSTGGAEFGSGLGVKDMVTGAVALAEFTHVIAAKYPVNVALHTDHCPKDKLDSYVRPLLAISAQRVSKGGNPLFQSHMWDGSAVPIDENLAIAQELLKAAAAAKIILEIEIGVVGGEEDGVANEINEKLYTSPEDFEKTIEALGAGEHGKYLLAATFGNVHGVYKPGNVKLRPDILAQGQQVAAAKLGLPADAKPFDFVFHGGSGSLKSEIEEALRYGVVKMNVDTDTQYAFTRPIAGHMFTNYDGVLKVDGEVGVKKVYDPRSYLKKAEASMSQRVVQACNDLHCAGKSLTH
GDH-TPI counter-1 – counter-screen for M. tuberculosis FBA inhibitors: GDH-TPI coupled enzymes. AID 588335. inhibition, % at 4.8 µM. 360,000 compounds, 1.2% hits. GDH-TPI coupled enzyme counterscreen, NADH absorbance; in the data active = inhibition above about 30%
Rv3671c inh – Rv3671c (M. tuberculosis) protease inhibition | P9WHR9 | inhibition, % at 5.96 µM | 320,000 compounds, 0.048% hits; in the data active = inhibition above about 38%;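 also: extracellular domain of Rv3671c used as enzyme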
Target sequence (P9WHR9 whole entry, looked up, the tested form may be a part): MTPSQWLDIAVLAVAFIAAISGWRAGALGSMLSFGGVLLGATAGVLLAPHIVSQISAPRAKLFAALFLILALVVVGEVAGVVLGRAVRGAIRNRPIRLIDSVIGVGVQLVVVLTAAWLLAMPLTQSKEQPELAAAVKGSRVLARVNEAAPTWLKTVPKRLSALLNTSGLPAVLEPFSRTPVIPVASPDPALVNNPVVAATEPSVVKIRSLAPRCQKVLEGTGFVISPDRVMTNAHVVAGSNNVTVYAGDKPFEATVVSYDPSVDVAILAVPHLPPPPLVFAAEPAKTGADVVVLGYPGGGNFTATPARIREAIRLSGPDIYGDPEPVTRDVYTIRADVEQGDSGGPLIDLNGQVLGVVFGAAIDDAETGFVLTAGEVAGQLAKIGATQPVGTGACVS
Mtb BioA inh – blocks M. tuberculosis BioA enzyme activity. purified M. tuberculosis BioA enzyme, plate reader. inhibition, % at 9.99 µM. 360,000 compounds, 0.096% hits. AID 602481; in the data active = inhibition above about 40%
FadD28 binding – M. tuberculosis FadD28 bisubstrate binding inhibition | FadD28 bisubstrate probe binding, fluorescence polarization | inhibition, % at 12.5 µM | 360,000 compounds, 0.22% hits; in the data active = inhibition above about 8.5%, passing the limit was not always enough
Mtb FBA inh conf – confirmation of M. tuberculosis fructose-bisphosphate aldolase inhibitors. shares compounds with FBA Mtb inh. purified M. tuberculosis FBA, fluorescence read-out. inhibition, % at 1 µM. 5,600 compounds, 78% hits. AID 651616
GDH-TPI counter-2 – counter-screen for M. tuberculosis FBA inhibitors: GDH-TPI coupled enzyme inhibition; shares compounds with FBA Mtb inh; AID 652141; 5,600 compounds, 81% hits; GDH-TPI coupled enzyme counterscreen, fluorescence; inhibition, % at 1 µM; in the data active = inhibition above about 10%
Large screens that a line does not name were inactive (follow-up assays come after a bar, where shown). In the library only some 3% were active in any assay of this set; here they are far more common. Rule as the data show it, unless noted: active = inhibition above about 27%; inactive = the rest.

CC(=O)Nc1cc(-c2ccc(C(=O)N3CCOCC3)cc2)cn2c(-c3ccc(S(C)(=O)=O)cc3)cnc12	FBA Mtb inh 28 (no result: Rv3671c inh) | Mtb FBA inh conf active | GDH-TPI counter-2 active
CCCN(CCC)C(=O)c1cc2c(=O)n3cccc(C)c3nc2s1	FBA Mtb inh 30 | Mtb FBA inh conf 137 | GDH-TPI counter-2 98
Cc1noc(C)c1S(=O)(=O)Nc1ccc2c(c1)CC(=O)N([C@H](C)CO)C[C@@H](C)[C@@H](CN(C)S(=O)(=O)c1ccc(Cl)cc1)O2	none (no result: FBA Mtb inh, GDH-TPI counter-1, Rv3671c inh, FadD28 binding)
CCOc1ccc2nc(NCCNC(=O)CC)c(C#N)cc2c1	FBA Mtb inh 43 | Mtb FBA inh conf 105 | GDH-TPI counter-2 114
Cn1c(=O)c2cc(NC(=S)NCc3ccccc3F)ccc2n1Cc1ccc(F)cc1	none (no result: Rv3671c inh)
CCN(CC)c1cc(C)c2cc(NC(=O)c3ccccc3F)ccc2n1	none
Cc1nn(-c2ccccc2)c2c1C(O)CC(C)(C)C2 (stereo unspecified)	none
CCOc1ccc(-c2cc3cc(OC)c(OC)cc3c(C)n2)cc1	FBA Mtb inh 27.5 | Mtb FBA inh conf 60.0 | GDH-TPI counter-2 43.5
COc1cc(OC)cc(-c2c(C#Cc3ccsc3)c3cc(-c4cc(OC)c(OC)c(OC)c4)ccc3n2C)c1	FBA Mtb inh 46.5 | Mtb FBA inh conf inactive | GDH-TPI counter-2 inactive
COc1cccc(S(=O)(=O)Nc2ccc3c(c2)OC[C@@H](C)N(C(=O)Cc2cccnc2)C[C@H](C)[C@H](OC)CN(C)C3=O)c1	none (no result: FBA Mtb inh, GDH-TPI counter-1, Rv3671c inh, FadD28 binding)
Cc1ccc(S(=O)(=O)Nc2nc(C)c(C(=O)NN)s2)cc1	none
COc1ccccc1-c1cc2c(c3c1ccn3C)C1CCC2C1 (stereo unspecified)	none (no result: GDH-TPI counter-1, Rv3671c inh)
CCOC(CCNC(=O)c1cc(-c2cccs2)nc2ccccc12)OCC	FBA Mtb inh 95 (no result: FadD28 binding) | Mtb FBA inh conf active | GDH-TPI counter-2 active
COc1ccc2c(COC(=O)[C@H](C)NS(=O)(=O)c3ccccc3F)cc(=O)oc2c1	FBA Mtb inh 109 | Mtb FBA inh conf active | GDH-TPI counter-2 153
CCc1ccc(Nc2ncc3c(n2)CC(C)(C)CC3=O)cc1	FBA Mtb inh 35 (no result: Mtb BioA inh) | Mtb FBA inh conf active | GDH-TPI counter-2 172
O=C(Nc1ccc2c(c1)[C@H]1C[C@H](CC(=O)N3CCOCC3)O[C@H](CO)[C@H]1O2)C1CCC1	none (no result: FBA Mtb inh, GDH-TPI counter-1, Rv3671c inh, FadD28 binding)
C[C@H]1CCCCO[C@H](CN(C)C(=O)Cc2ccccc2)[C@@H](C)CN([C@@H](C)CO)C(=O)c2cc(NC(=O)CCCN(C)C)ccc2O1	none (no result: FBA Mtb inh, GDH-TPI counter-1, Rv3671c inh, FadD28 binding)
CCCc1cc(=O)oc2cc(OCC(=O)NCc3ccccn3)ccc12	none
CC(C)C(=O)Nc1c2c(nc3ccccc13)N(C)CC2	FBA Mtb inh 73.8 | Mtb FBA inh conf active | GDH-TPI counter-2 active
COc1ccc(C=C(NC(=O)c2ccccc2)C(=O)O)cc1OC	none (no result: Rv3671c inh, Mtb BioA inh)
Cc1ccc(-c2cc(C(=O)NCC(c3ccccc3)N(C)C)c3ccccc3n2)o1 (stereo unspecified)	FBA Mtb inh 71.1 | Mtb FBA inh conf 54.0 | GDH-TPI counter-2 45.6
CCOC(=O)C1CCN(C(=O)c2cc3c(=O)n4cccc(C)c4nc3s2)CC1	FBA Mtb inh 100 | Mtb FBA inh conf active | GDH-TPI counter-2 166
COc1ccc(CN2C(=O)Cc3c2nc(N)c2c(N)nc(N4CCOCC4)c(C#N)c32)cc1	FBA Mtb inh 41 (no result: Mtb BioA inh) | Mtb FBA inh conf active | GDH-TPI counter-2 active
O=c1cc(-c2cccs2)oc2ccc(Cl)cc12	FBA Mtb inh 37.8, GDH-TPI counter-1 37.6 | Mtb FBA inh conf 155.8 | GDH-TPI counter-2 119.5
COc1ccc(-c2nc(C#N)c(N3CC(C)OC(C)C3)o2)cc1OC (stereo unspecified)	FBA Mtb inh 61.5 | Mtb FBA inh conf 97.9 | GDH-TPI counter-2 85.2
CCCCOC(=O)c1ccccc1C(=O)OCCCC	none
COc1ccc(NC(=O)N(C)C[C@H]2OCCCC[C@@H](C)Oc3ccc(NC(=O)CCCN(C)C)cc3C(=O)N([C@@H](C)CO)C[C@H]2C)cc1	none (no result: FBA Mtb inh, GDH-TPI counter-1, Rv3671c inh, FadD28 binding)
Cc1ccc(NC(=O)c2cc(F)c(F)cc2Cl)nc1	FBA Mtb inh 82.2 | Mtb FBA inh conf 135.9 | GDH-TPI counter-2 124.5
Cc1cccc(C(=O)N/N=C/c2ccccn2)c1	none (no result: Mtb BioA inh)
CCCc1cc(-n2ccnc2)n2c(nc3ccccc32)c1C#N	none
Cc1c(C)c2ccc(OCC(=O)NC(Cc3ccc(Cl)cc3)C(=O)O)cc2oc1=O (stereo unspecified)	FBA Mtb inh 96 | Mtb FBA inh conf 116 | GDH-TPI counter-2 79
CN(C)CCCNC(=O)[C@H]1[C@H](CO)[C@H]2Cn3c(ccc(-c4ccccc4)c3=O)[C@@H]1N2C	none (no result: FBA Mtb inh, GDH-TPI counter-1, Rv3671c inh, FadD28 binding)
C[C@@H](NC(=O)c1cc2c([nH]c3ccccc32)c(-c2ccccc2)n1)C(=O)O	FBA Mtb inh 29 | Mtb FBA inh conf 71 | GDH-TPI counter-2 61
N#CC(C#N)=C1NC(N)=C(C#N)C(c2ccccc2)=C1C#N	FBA Mtb inh 71, GDH-TPI counter-1 33, FadD28 binding inconclusive (no result: Mtb BioA inh) | Mtb FBA inh conf 86 | GDH-TPI counter-2 74
CCCCOc1ccccc1C1C(C(=O)OC)=CN(CC)C=C1C(=O)OC	FBA Mtb inh 62.8 | Mtb FBA inh conf inactive | GDH-TPI counter-2 inactive
C/C(=N/NC(=O)c1sc(NS(=O)(=O)c2ccc(C)cc2)nc1C)c1sc(N)nc1C	FBA Mtb inh 66 (no result: Mtb BioA inh) | Mtb FBA inh conf 172 | GDH-TPI counter-2 140
CC(=O)C1=C(O)C(=O)N(Cc2ccccc2)C1c1ccc(Cl)cc1 (stereo unspecified)	none
Cc1c(C)c2ccc(OCC(=O)NCc3ccccn3)cc2oc1=O	FBA Mtb inh 81 | Mtb FBA inh conf active | GDH-TPI counter-2 active
CNc1cnn(-c2ccccc2)c(=O)c1Cl	none
C[C@@H]1CN([C@H](C)CO)C(=O)c2cc(NC(=O)NC3CCCCC3)ccc2O[C@H]1CN(C)S(=O)(=O)c1cn(C)cn1	none (no result: FBA Mtb inh, GDH-TPI counter-1, Rv3671c inh, FadD28 binding)
CCCNC(=O)[C@@H]1[C@@H](CO)[C@@H]2Cn3c(ccc(-c4ccccc4)c3=O)[C@H]1N2C(=O)Nc1ccccc1	none (no result: FBA Mtb inh, GDH-TPI counter-1, Rv3671c inh, FadD28 binding)
COC(=O)C1=C(C)OC(N)=C(C#N)C1c1ccsc1 (stereo unspecified)	none
CNC[C@@H]1Oc2ccc(NC(=O)C3CC3)cc2CC(=O)N([C@@H](C)CO)C[C@@H]1C	none (no result: FBA Mtb inh, GDH-TPI counter-1, Rv3671c inh, FadD28 binding)
CCOC(=O)c1cn(C2CC2)c2c(F)c(NCCCN(C)C)c(F)cc2c1=O	FBA Mtb inh 70 | Mtb FBA inh conf 134 | GDH-TPI counter-2 79
Cc1cc(NC(=O)c2cc(-c3cccs3)nc3ccccc23)no1	FBA Mtb inh 71 | Mtb FBA inh conf inactive | GDH-TPI counter-2 inactive
CCCCc1cc(=O)oc2cc(C)cc(OCC(=O)NCc3ccncc3)c12	FBA Mtb inh 81 | Mtb FBA inh conf 139 | GDH-TPI counter-2 108
C[C@@H](NC(=O)C[C@@H]1CC[C@H]2[C@H](COc3ccc(NC(=O)C4CCOCC4)cc3C(=O)N2C)O1)c1ccccc1	none (no result: FBA Mtb inh, GDH-TPI counter-1, Rv3671c inh, FadD28 binding)
COc1ccc(NC(=O)N(C)C[C@@H]2Oc3cc(C#CCC(C)C)ccc3S(=O)(=O)N([C@@H](C)CO)C[C@@H]2C)cc1	none (no result: FBA Mtb inh, GDH-TPI counter-1, Rv3671c inh, FadD28 binding)
COC(=O)C1=CN(Cc2cccs2)C=C(C(=O)OC)C1c1ccc(OC)cc1OC	FBA Mtb inh 85.2 (no result: Mtb BioA inh) | Mtb FBA inh conf 89.5 | GDH-TPI counter-2 93.1
CSc1ccc(S(=O)(=O)N(CC(=O)NCc2ccccn2)c2ccc(C)cc2)cc1	FBA Mtb inh 77 | Mtb FBA inh conf 181 | GDH-TPI counter-2 141
CC(=O)OCC1OC(Sc2cccc3cccnc23)C(OC(C)=O)C(OC(C)=O)C1OC(C)=O (stereo unspecified)	FBA Mtb inh 36 | Mtb FBA inh conf active | GDH-TPI counter-2 159
O=C(O)CCC(=O)N1N=C(c2ccccc2)CC1c1ccc(Br)cc1 (stereo unspecified)	none

Assay outcomes deposited in PubChem BioAssay by several laboratories.
